Measured values as given in PubChem BioAssay (NCI).
Where “and” joins values, the source holds several entries; their conditions need not be identical. Equal values may be shown once. This is part of a sample that, as a whole, favours compounds with a hit. Of some 79,000 tested, about 15% had one in any assay. Some compounds were tested as several samples or in several runs, with calls that do not always agree. Calls of active or inactive are those of the source. Rule as the data show it: active = growth inhibition above about 70%; inactive = the rest.

How the values were obtained:
[1] = NCI Yeast Anticancer Drug Screen. Data for the rad52 strain (AID 147);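 also: 0% = growth of vehicle-treated control cultures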; conditions: S. cerevisiae rad52 mutant growth inhibition, stronger effect = higher value
Method in brief: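 The repair-mutant yeast strain was incubated with compounds, then growth was read and inhibition derived relative to vehicle.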

[2] = NCI Yeast Anticancer Drug Screen. Data for the wt1 strain (AID 149);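 also: 0% = growth of vehicle-treated wt1 cultures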; conditions: S. cerevisiae wt1 strain (SPY 50644) growth inhibition, stronger effect = higher value
Method in brief: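 Vehicle-normalised growth inhibition; strain wt1; compound exposure.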

[3] = NCI Yeast Anticancer Drug Screen. Data for the rad50EPP+ strain (AID 151);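 also: 0% = growth of vehicle-treated control cultures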; conditions: S. cerevisiae rad50 mutant strain, stronger effect = higher value
Method in brief: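 Vehicle-normalised growth inhibition; rad50EPP+ yeast strain, altered in DNA damage repair, compound-treated.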

[4] = NCI Yeast Anticancer Drug Screen. Data for the mgt1 strain (AID 153); conditions: S. cerevisiae mgt1 mutant growth inhibition, stronger effect = higher value
Method in brief: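 Vehicle-normalized growth inhibition is determined in mgt1 yeast, a strain selected for a defined alteration in DNA repair or cell cycle control.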

[5] = NCI Yeast Anticancer Drug Screen. Data for the rad50 strain (AID 155);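 also: 0% = growth of vehicle-only cultures of the same strain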; conditions: S. cerevisiae rad50 strain growth inhibition, stronger effect = higher value
Method in brief: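 A DNA repair-deficient yeast mutant serves as the test organism; compound-induced growth inhibition is calculated against vehicle-treated cells.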

[6] = NCI Yeast Anticancer Drug Screen. Data for the mec2-1 strain (AID 157); conditions: S. cerevisiae mec2-1 strain, stronger effect = higher value
Method in brief: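 Mutant yeast (mec2-1) grown with compound; growth inhibition relative to vehicle control reported.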

[7] = NCI Yeast Anticancer Drug Screen. Data for the rad14 strain (AID 159);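 also: 0% = growth of vehicle-treated control cultures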; conditions: S. cerevisiae rad14 strain growth inhibition, stronger effect = higher value
Method in brief: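 Vehicle-treated cultures served as the baseline for growth inhibition of a DNA repair-mutant yeast strain exposed to each compound.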

[8] = NCI Yeast Anticancer Drug Screen. Data for the sgs1 mgt1 strain (AID 161);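 also: 0% = growth of cultures given vehicle only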; conditions: S. cerevisiae sgs1 mgt1 strain, stronger effect = higher value
Method in brief: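 Growth of a repair-deficient yeast mutant was monitored after compound treatment and expressed as inhibition relative to vehicle-treated cultures.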

[9] = NCI Yeast Anticancer Drug Screen. Data for the CLN2oe strain (AID 163);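 also: 0% = growth of vehicle-only control cultures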; conditions: S. cerevisiae CLN2oe strain, stronger effect = higher value
Method in brief: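 Compounds are applied to yeast harbouring a defined cell-cycle control change; reduced growth compared with vehicle-treated controls gives the value.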

[10] = NCI Yeast Anticancer Drug Screen. Data for the cln2 rad14 strain (AID 165);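 also: 0% = growth equal to vehicle treated cultures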; conditions: S. cerevisiae cln2 rad14 strain, stronger effect = higher value
Method in brief: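 Readout is yeast growth inhibition versus vehicle-treated controls, using a strain with cln2 and rad14 alterations exposed to compound.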

[11] = NCI Yeast Anticancer Drug Screen. Data for the bub3 strain (AID 167); conditions: S. cerevisiae bub3 mutant strain, stronger effect = higher value
Method in brief: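 Inhibition values come from growth of compound-treated mutant yeast normalised to vehicle-treated controls.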

[12] = NCI Yeast Anticancer Drug Screen. Data for the mlh1 strain (AID 171);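 also: 0% = growth of vehicle-treated control cultures of the same strain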; conditions: S. cerevisiae mlh1 strain growth inhibition, stronger effect = higher value
Method in brief: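 Measured: yeast growth. Reference: vehicle-treated controls. Organism: strain with a defined alteration affecting DNA damage repair or cell cycle control, treated with compound.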

[13] = NCI Yeast Anticancer Drug Screen. Data for the mlh1 rad18 strain (AID 175); conditions: S. cerevisiae mlh1 rad18 strain growth inhibition, stronger effect = higher value
Method in brief: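 Genetically defined yeast (DNA repair-deficient) exposed to compounds; growth inhibition determined relative to vehicle.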

[14] = NCI Yeast Anticancer Drug Screen. Data for the rad18 strain (AID 177); conditions: S. cerevisiae rad18 mutant growth inhibition, stronger effect = higher value
Method in brief: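 Vehicle-treated cultures served as the baseline for scoring compound-induced growth inhibition in DNA-repair-mutant yeast.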

[15] = at 5.0 µM (retest, dose inferred, filed as 0.5)
[16] = at 50.0 µM (retest, dose inferred, filed as 5.0)

Measured: growth inhibition

Oc1c(Br)cc(Br)cc1Br
59.5% (inactive) and 98.7% (active): [8]; at 50.0 µM
66.5% (inactive) and 99% (active): [5]; at 50.0 µM
54% (inactive) and 98% (active): [5]; [16]
49% (inactive) and 98.4% (active): [10]; at 50.0 µM
59.6% (inactive) and 99% (active): [13]; at 50.0 µM
52% (inactive) and 99.5% (active): [6]; at 50.0 µM
inactive: [1]; at 1.2 µM 5% | [1]; at 3.7 µM 2% | [1]; at 11.0 µM 3% | [1]; at 33.0 µM 30% | [2]; at 1.2 µM -4% | [2]; at 3.7 µM -7% | [2]; at 11.0 µM 2% | [2]; at 33.0 µM 37% | [3]; at 1.2 µM 3% | [3]; at 3.7 µM 12% | [3]; at 11.0 µM 30% | [3]; at 33.0 µM 60% | [4]; at 1.2 µM 12% | [4]; at 3.7 µM 1% | [4]; at 11.0 µM 24% | [4]; at 33.0 µM 52% | [5]; at 1.2 µM 10% | [5]; at 3.7 µM 4% | [5]; [15] 41% and -1% | [5]; at 11.0 µM 5% | [5]; at 33.0 µM 41% | [6]; at 1.2 µM -1% | [6]; at 3.7 µM -7% | [6]; [15] 25% and 4% | [6]; at 11.0 µM 1% | [6]; at 33.0 µM 38% | [7]; at 1.2 µM -2% | [7]; at 3.7 µM 3% | [7]; at 11.0 µM 0% | [7]; at 33.0 µM 36% | [8]; [15] 7% | [9]; at 1.2 µM -14% | [9]; at 3.7 µM 7% | [9]; at 11.0 µM -1% | [9]; at 33.0 µM 21% | [10]; [15] 47% and -11% | [11]; at 1.2 µM -5% | [11]; at 3.7 µM 18% | [11]; [15] 40% and 0% | [11]; at 11.0 µM 24% | [11]; at 33.0 µM 39% | [12]; at 1.2 µM -3% | [12]; at 3.7 µM -19% | [12]; at 11.0 µM -9% | [12]; at 33.0 µM 22% | [13]; [15] 41% and 15% | [14]; at 1.2 µM 7% | [14]; at 3.7 µM 1% | [14]; at 11.0 µM 3% | [14]; at 33.0 µM 32%
35% (inactive) and 97% (active): [13]; [16]
active: [1]; at 100.0 µM 88% | [2]; at 100.0 µM 91% | [3]; at 100.0 µM 88% | [4]; at 100.0 µM 82% | [5]; at 100.0 µM 91% | [6]; at 100.0 µM 86% | [7]; at 100.0 µM 77% | [8]; [16] 79% and 99% | [9]; at 100.0 µM 89% | [10]; [16] 87% and 99% | [11]; [16] 86% and 98% | [11]; at 50.0 µM 70.3% and 99.2% | [11]; at 100.0 µM 87% | [12]; at 100.0 µM 78% | [14]; at 100.0 µM 88%
44% (inactive) and 99% (active): [6]; [16]
